Laboratory results taken from PubChem BioAssay AID1159580 (chemical genetic matrix, 2015).
In all, about 5,500 compounds went through this assay and about 2,000 (36%) were called active. About 18% were inconclusive and are not listed. The list shows a part of the results. Unmarked numbers belong to inactive results. Rule as the data show it: active = normalized growth mostly below about 0.91 (no sharp cut-off); inconclusive = no clear call, values can overlap the other calls; inactive = mostly above about 0.92.

Assay: chemical genetic growth profiling, strain panel (AID 1159580);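 also: tested at 20 µM; growth read once vehicle control cultures reached saturation at 30 °C; 1 = growth at the plate median or of vehicle wells; lower values mean less growth of the strain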
Details: S. cerevisiae deletion strains, growth OD

Compound: COc1ccc2ccc(=O)oc2c1CC=C(C)C
- normalized growth (locus YAL021C, strain ccr4, hits give low values): 1.02
- normalized growth (locus YAL026C, strain drs2, hits give low values): 0.883 (active)
- normalized growth (locus YAL030W, strain snc1, hits give low values): 0.92 (active)
- normalized growth (locus YBL061C, strain skt5, hits give low values): 0.912 (active)
- normalized growth (locus YBR009C, strain hhf1, hits give low values): 0.769 (active)
- normalized growth (locus YBR021W, strain FUR4, hits give low values): 0.662 (active)
- normalized growth (locus YBR023C, strain chs3, hits give low values): 0.843 (active)
- normalized growth (locus YBR171W, strain sec66, hits give low values): 0.896
- normalized growth (locus YBR229C, strain ROT2, hits give low values): 0.885 (active)
- normalized growth (locus YBR231C, strain swc5, hits give low values): 0.866 (active)
- normalized growth (locus YBR279W, strain paf1, hits give low values): 0.929 (active)
- normalized growth (locus YCL011C, strain gbp2, hits give low values): 0.787 (active)
- normalized growth (locus YCL016C, strain dcc1, hits give low values): 0.891 (active)
- normalized growth (locus YCL029C, strain bik1, hits give low values): 0.826 (active)
- normalized growth (locus YCL061C, strain MRC1, hits give low values): 0.835 (active)
- normalized growth (locus YCL069W, strain vba3, hits give low values): 0.919 (active)
- normalized growth (locus YCR088W, strain abp1, hits give low values): 0.915 (active)
- normalized growth (locus YDL005C, strain med2, hits give low values): 0.948
- normalized growth (locus YDL035C, strain GPR1, hits give low values): 0.794 (active)
- normalized growth (locus YDL040C, strain nat1, hits give low values): 0.91 (active)
- normalized growth (locus YDL074C, strain BRE1, hits give low values): 0.752 (active)
- normalized growth (locus YDL101C, strain DUN1, hits give low values): 0.768 (active)
- normalized growth (locus YDL185W, strain tfp1, hits give low values): 0.928
- normalized growth (locus YDL192W, strain arf1, hits give low values): 0.794 (active)
- normalized growth (locus YDR001C, strain nth1, hits give low values): 0.909 (active)
- normalized growth (locus YDR069C, strain doa4, hits give low values): 1.03
- normalized growth (locus YDR101C, strain arx1, hits give low values): 0.823 (active)
- normalized growth (locus YDR137W, strain rgp1, hits give low values): 0.715 (active)
- normalized growth (locus YDR159W, strain sac3, hits give low values): 0.771 (active)
- normalized growth (locus YDR162C, strain NBP2, hits give low values): 0.645 (active)
- normalized growth (locus YDR195W, strain ref2): 1.02
- normalized growth (locus YDR297W, strain sur2, hits give low values): 0.934
- normalized growth (locus YDR318W, strain mcm21, hits give low values): 0.741 (active)
- normalized growth (locus YDR334W, strain swr1, hits give low values): 0.936
- normalized growth (locus YDR335W, strain msn5, hits give low values): 0.95
- normalized growth (locus YDR388W, hits give low values): 0.89 (active)
- normalized growth (locus YDR392W, strain spt3, hits give low values): 0.396 (active)
- normalized growth (locus YDR502C, strain sam2, hits give low values): 0.788 (active)
- normalized growth (locus YEL003W, strain gim4, hits give low values): 0.832 (active)
- normalized growth (locus YEL037C, strain rad23, hits give low values): 0.935
- normalized growth (locus YEL061C, strain CIN8 (second series), hits give low values): 0.921
- normalized growth (locus YEL061C, strain CIN8, hits give low values): 0.774 (active)
- normalized growth (locus YER015W, strain faa2, hits give low values): 0.935
- normalized growth (locus YER016W, strain bim1, hits give low values): 0.91 (active)
- normalized growth (locus YER110C, hits give low values): 0.873 (active)
- normalized growth (locus YER111C, strain swi4, hits give low values): 0.942
- normalized growth (locus YER155C, strain BEM2 (second series), hits give low values): 0.434 (active)
- normalized growth (locus YER155C, strain BEM2, hits give low values): 0.657 (active)
- normalized growth (locus YER167W, strain BCK2, hits give low values): 0.561 (active)
- normalized growth (locus YFR010W, strain ubp6, hits give low values): 0.923
- normalized growth (locus YGL078C, strain dbp3, hits give low values): 0.917 (active)
- normalized growth (locus YGL086W, strain mad1, hits give low values): 0.844 (active)
- normalized growth (locus YGL167C, strain pmr1, hits give low values): 0.908 (active)
- normalized growth (locus YGL173C, strain kem1, hits give low values): 0.94
- normalized growth (locus YGL227W, strain vid30, hits give low values): 0.875 (active)
- normalized growth (locus YGL240W, strain doc1, hits give low values): 0.701 (active)
- normalized growth (locus YGL248W, strain PDE1, hits give low values): 0.704 (active)
- normalized growth (locus YGL253W, strain hxk2, hits give low values): 0.818 (active)
- normalized growth (locus YGR135W, strain pre9, hits give low values): 0.75 (active)
- normalized growth (locus YGR252W, strain gcn5, hits give low values): 0.583 (active)
- normalized growth (locus YHR013C, strain ard1, hits give low values): 0.801 (active)
- normalized growth (locus YHR027C, strain rpn1, hits give low values): 0.957
- normalized growth (locus YHR030C, strain SLT2, hits give low values): 0.831 (active)
- normalized growth (locus YHR079C, strain IRE1 (second series), hits give low values): 0.896 (active)
- normalized growth (locus YHR094C, strain hxt1, hits give low values): 0.898 (active)
- normalized growth (locus YHR129C, strain ARP1, hits give low values): 0.741 (active)
- normalized growth (locus YHR142W, strain chs7, hits give low values): 0.739 (active)
- normalized growth (locus YHR200W, strain rpn10, hits give low values): 0.812 (active)
- normalized growth (locus YIL066C, strain RNR3, hits give low values): 0.622 (active)
- normalized growth (locus YIL073C, strain SPO22, hits give low values): 0.85
- normalized growth (locus YIL125W, strain kgd1, hits give low values): 0.888 (active)
- normalized growth (locus YIR030C, strain dcg1, hits give low values): 0.841 (active)
- normalized growth (locus YJL092W, strain hpr5, hits give low values): 0.896 (active)
- normalized growth (locus YJL095W, strain BCK1 (second series), hits give low values): 0.936
- normalized growth (locus YJL095W, strain BCK1, hits give low values): 0.566 (active)
- normalized growth (locus YJL115W, strain asf1, hits give low values): 0.967
- normalized growth (locus YJL129C, strain trk1, hits give low values): 0.866 (active)
- normalized growth (locus YJL134W, strain LCB3, hits give low values): 0.921 (active)
- normalized growth (locus YJL154C, strain vps35, hits give low values): 0.944
- normalized growth (locus YJL164C, strain tpk1, hits give low values): 0.883 (active)
- normalized growth (locus YJL166W, strain qcr8, hits give low values): 0.803 (active)
- normalized growth (locus YJL168C, strain set2, hits give low values): 0.941
- normalized growth (locus YJL187C, strain SWE1 (second series), hits give low values): 0.783 (active)
